Records with an inconclusive call do not appear. Active and inactive are the calls of the source. Unless noted, calls come from the whole dose curve.
Columns and labels:
[1] = Nuclear factor erythroid 2-related factor 2/antioxidant responsive element (Nrf2/ARE) small molecule agonists: qHTS cell viability counter screen in human keratinocytes (AID 1919968; active = well fitted curve in the direction sought with a large enough effect in the repeat runs; an effect the other way counts as inactive or inconclusive; note: nearly all actives have a fitted effect of over 55% in size)
Procedure, shortened: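 Stably transfected HaCaT (KeratinoSens), 1,500/well. Test agents in DMSO were applied for 23 h, 37 C/5% CO2. CellTiter-Fluor was incubated 1 h before the fluorescence read.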

[2] = Nuclear factor erythroid 2-related factor 2/antioxidant responsive element (Nrf2/ARE) small molecule agonists: luciferase reporter gene qHTS assay in human keratinocytes (AID 1919969); note: nearly all actives have a fitted effect of over 35% in size
[3] = target: Gonadotropin-releasing hormone receptor (Homo sapiens) (UniProt P30968); experiment: Human gonadotropin-releasing hormone receptor (GnRHR) small molecule agonists, calcium flux assay in GnRHR-HEK293 cells (AID 1920063); note: nearly all actives have a fitted effect of over 35% in size
Gonadotropin-releasing hormone receptor (Homo sapiens), sequence (P30968 whole entry, looked up): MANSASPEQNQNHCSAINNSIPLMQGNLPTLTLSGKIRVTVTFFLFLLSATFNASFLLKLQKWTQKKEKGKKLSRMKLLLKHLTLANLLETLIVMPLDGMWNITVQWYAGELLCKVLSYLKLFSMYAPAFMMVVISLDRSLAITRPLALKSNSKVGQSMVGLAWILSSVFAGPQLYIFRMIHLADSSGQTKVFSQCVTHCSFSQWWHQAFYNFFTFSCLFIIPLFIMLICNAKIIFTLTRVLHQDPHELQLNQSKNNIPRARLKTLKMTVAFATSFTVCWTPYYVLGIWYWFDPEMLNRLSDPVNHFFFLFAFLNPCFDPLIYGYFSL
Procedure, shortened: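 Stable human GnRHR HEK293 line. 18 h plating, then calcium dye for 1 h at 37 C. Agonist-mode compound addition from DMSO stocks; fluorescence monitored 3 min.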

[4] = target: KiSS-1 receptor (Homo sapiens) (UniProt Q969F8); experiment: Human kisspeptin (KISS1R) small molecule agonists, calcium flux assay in KISS1R-HEK293 cells (AID 1920064; active = well fitted curve in the direction sought with a large enough effect in the repeat runs; an effect the other way counts as inactive or inconclusive)
KiSS-1 receptor (Homo sapiens), sequence (Q969F8 whole entry, looked up): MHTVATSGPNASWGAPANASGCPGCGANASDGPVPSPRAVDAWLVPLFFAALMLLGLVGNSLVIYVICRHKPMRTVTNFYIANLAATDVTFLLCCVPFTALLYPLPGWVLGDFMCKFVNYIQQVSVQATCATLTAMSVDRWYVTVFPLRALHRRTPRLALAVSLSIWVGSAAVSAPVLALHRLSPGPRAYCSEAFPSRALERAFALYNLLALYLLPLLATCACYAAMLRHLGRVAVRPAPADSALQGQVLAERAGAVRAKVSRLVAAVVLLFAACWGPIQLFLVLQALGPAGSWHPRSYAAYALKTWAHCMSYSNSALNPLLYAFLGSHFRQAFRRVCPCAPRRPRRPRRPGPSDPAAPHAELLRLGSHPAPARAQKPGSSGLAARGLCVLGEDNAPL
Procedure, shortened: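 After overnight (18 h) culture at 37 C/5% CO2, human KISS1R-HEK293 cells received calcium dye for 1 h, then test compound; emission at 540 nm (excitation 480 nm) was tracked for 3 min.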

[5] = G protein-coupled receptor (GPCR) small molecule agonists, calcium flux assay: HEK293 wild type cell line counter screen (AID 1920065)
Procedure, shortened: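 Following 18 h incubation at 37 C/5% CO2, plates got calcium dye for 1 h; compounds, ATP or DMSO were then pinned in and fluorescence followed kinetically (480/540 nm).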

[6] = p53 small molecule agonists, cell-based qHTS assay with human liver microsomes: qHTS cell viability counter screen (AID 1963579); note: nearly all actives have a fitted effect of over 45% in size
Procedure, shortened: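 In this multiplexed counter screen, the reporter plates were subsequently treated with CellTiter-Glo so that cell viability, reflected by luminescence, could be recorded for p53RE-bla cells dosed 16 h with compounds under microsomal activation (HLM and NADPH).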

[7] = p53 small molecule agonists, cell-based qHTS assay with rat liver microsomes: qHTS cell viability counter screen (AID 1963580); note: nearly all actives have a fitted effect of over 45% in size
Procedure, shortened: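 Counter screen for cytotoxicity under metabolic activation: rat liver microsomes and NADPH, 0.5 mg/mL final each, added with compounds to p53RE-bla HCT-116 cells; 16 h at 37 C, then ATP luminescence read.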

[8] = p53 small molecule agonists, cell-based qHTS assay: qHTS cell viability counter screen (AID 1963581); note: nearly all actives have a fitted effect of over 45% in size
Procedure, shortened: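 qHTS counter screen: 16 h compound exposure at 37 C of p53RE-bla HCT-116 cells (4,000 per well, seeded 5 h prior), cell viability by ATP luminescence.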

[9] = target: 5-hydroxytryptamine receptor 2A (Homo sapiens) (UniProt P28223); experiment: 5-hydroxytryptamine receptor 2A (HTR2A) small molecule antagonists, cell-based qHTS assay (AID 1963586); note: nearly all actives have a fitted effect of over 45% in size
5-hydroxytryptamine receptor 2A (Homo sapiens), sequence (P28223 whole entry, looked up): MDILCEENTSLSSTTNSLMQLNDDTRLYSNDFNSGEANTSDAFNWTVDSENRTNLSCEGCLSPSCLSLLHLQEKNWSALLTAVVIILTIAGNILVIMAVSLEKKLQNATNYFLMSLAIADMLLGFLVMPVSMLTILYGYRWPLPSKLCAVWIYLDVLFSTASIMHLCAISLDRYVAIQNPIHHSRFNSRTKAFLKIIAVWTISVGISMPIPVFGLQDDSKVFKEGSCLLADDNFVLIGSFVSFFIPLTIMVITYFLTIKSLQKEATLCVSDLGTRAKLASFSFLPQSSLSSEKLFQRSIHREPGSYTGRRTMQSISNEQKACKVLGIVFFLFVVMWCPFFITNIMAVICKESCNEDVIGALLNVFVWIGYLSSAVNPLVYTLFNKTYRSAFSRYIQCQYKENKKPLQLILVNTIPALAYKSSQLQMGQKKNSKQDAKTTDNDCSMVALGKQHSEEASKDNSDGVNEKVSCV
Procedure, shortened: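 CHO cells stably expressing human HTR2A were plated for 18 h at 37 C, then loaded with calcium dye for 1 h. Compounds were preincubated 5 min at room temperature before DOI (4 nM solution) was added. Kinetic fluorescence was read for 3 min.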

[10] = target: 5-hydroxytryptamine receptor 2A (Homo sapiens) (UniProt P28223); experiment: 5-hydroxytryptamine receptor 2A (HTR2A) small molecule agonists, cell-based qHTS assay (AID 1963587); note: nearly all actives have a fitted effect of over 30% in size
Procedure, shortened: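 HTR2A-CHO cells, plated 18 h at 37 C/5% CO2, dye-loaded 1 h at 37 C; compounds in DMSO added by pin tool (agonist mode). Intracellular calcium flux read as kinetic fluorescence on FDSS over 2 min at 1 s intervals.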

[11] = target: Muscarinic acetylcholine receptor M1 (Homo sapiens) (UniProt P11229); experiment: Cholinergic receptor muscarinic 1 (CHRM1) small molecule antagonists, cell-based qHTS assay (AID 1963588); note: nearly all actives have a fitted effect of over 40% in size
Muscarinic acetylcholine receptor M1 (Homo sapiens), sequence (P11229 whole entry, looked up): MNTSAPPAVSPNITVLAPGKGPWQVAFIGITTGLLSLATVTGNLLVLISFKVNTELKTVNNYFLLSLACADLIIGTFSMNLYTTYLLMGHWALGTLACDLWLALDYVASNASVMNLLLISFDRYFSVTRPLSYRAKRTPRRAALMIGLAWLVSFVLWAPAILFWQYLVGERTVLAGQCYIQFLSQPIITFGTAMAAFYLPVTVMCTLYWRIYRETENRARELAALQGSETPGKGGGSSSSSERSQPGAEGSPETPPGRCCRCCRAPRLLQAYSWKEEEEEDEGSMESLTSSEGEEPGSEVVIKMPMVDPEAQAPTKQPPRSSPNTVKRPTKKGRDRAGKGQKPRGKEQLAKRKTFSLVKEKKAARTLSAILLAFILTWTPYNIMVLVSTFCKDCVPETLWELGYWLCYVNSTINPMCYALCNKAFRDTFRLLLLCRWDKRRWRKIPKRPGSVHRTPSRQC
Procedure, shortened: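 Compounds were tested at 15 concentrations in three independent runs. Dye-loaded CHRM1-CHO cells were exposed 5 min at room temperature before stimulation by acetylcholine added at 50nM. Intracellular calcium was read kinetically on FDSS for 3 min.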

[12] = target: Muscarinic acetylcholine receptor M1 (Homo sapiens) (UniProt P11229); experiment: Cholinergic receptor muscarinic 1 (CHRM1) small molecule agonists, cell-based qHTS assay (AID 1963589); note: nearly all actives have a fitted effect of over 35% in size
Procedure, shortened: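 Kinetic fluorescence (1 s intervals) of calcium-sensitive dye in human M1 CHO cells after compound addition; cells pre-incubated 18 h at 37 C/5% CO2 and dye-loaded 1 h.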

[13] = cAMP Responsive Elements (CRE) small molecule agonists, cell-based qHTS assay (AID 1963590)
Procedure, shortened: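 Test agents in DMSO were incubated 3 h at 37 C/5% CO2 with CRE-bla HEK 293T cells seeded 18 h earlier; LiveBLAzer B/G FRET substrate was added and read after 2 h at room temperature.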

[14] = cAMP Responsive Elements (CRE) small molecule antagonists, cell-based qHTS assay (AID 1963591; active = well fitted inhibition curve with a large enough effect in the signal ratio in the repeat runs, not every such curve was filed as active; the % refers to the signal ratio)
Procedure, shortened: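 Reporter line CRE-bla HEK 293T in dialyzed-FBS DMEM; cells preincubated 18 h, treated 3 h with compound plus NKH477 (0.25 uM final); LiveBLAzer FRET, 2 h RT.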

[15] = target: Beta-2 adrenergic receptor (Homo sapiens) (UniProt P07550); experiment: Adrenergic beta2 receptor (ADRB2) small molecule antagonists, cell-based qHTS assay (AID 1963592); note: series mostly up to about 92 µM; nearly all actives have a fitted effect of over 50% in size
Beta-2 adrenergic receptor (Homo sapiens), sequence (P07550 whole entry, looked up): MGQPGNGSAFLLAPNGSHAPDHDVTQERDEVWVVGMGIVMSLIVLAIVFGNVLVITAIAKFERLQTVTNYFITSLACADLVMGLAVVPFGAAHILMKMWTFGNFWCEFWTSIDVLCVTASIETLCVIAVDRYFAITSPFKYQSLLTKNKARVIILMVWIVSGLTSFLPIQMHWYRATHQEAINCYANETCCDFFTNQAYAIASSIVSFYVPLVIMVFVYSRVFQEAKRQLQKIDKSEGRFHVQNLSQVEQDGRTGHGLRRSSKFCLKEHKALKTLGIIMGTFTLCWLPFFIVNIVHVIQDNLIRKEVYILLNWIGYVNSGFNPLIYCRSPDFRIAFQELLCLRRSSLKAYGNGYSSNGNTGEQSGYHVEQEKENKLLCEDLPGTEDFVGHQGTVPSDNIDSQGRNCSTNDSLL
Procedure, shortened: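 Assay format: CHO-ADRB2 cells, 18-20hr seeding at 37C/5% CO2, then compound plus 1nM isoproterenol agonist mix for 0.5hr RT. Homogeneous time-resolved fluorescence cAMP detection after 1hr, expressed as 665/615 nm ratio.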

[16] = target: D(2) dopamine receptor (Homo sapiens) (UniProt P14416); experiment: Dopamine D2 receptor (DRD2) small molecule agonists, cell-based qHTS assay (AID 1963594); note: nearly all actives have a fitted effect of over 35% in size
D(2) dopamine receptor (Homo sapiens), sequence (P14416 whole entry, looked up): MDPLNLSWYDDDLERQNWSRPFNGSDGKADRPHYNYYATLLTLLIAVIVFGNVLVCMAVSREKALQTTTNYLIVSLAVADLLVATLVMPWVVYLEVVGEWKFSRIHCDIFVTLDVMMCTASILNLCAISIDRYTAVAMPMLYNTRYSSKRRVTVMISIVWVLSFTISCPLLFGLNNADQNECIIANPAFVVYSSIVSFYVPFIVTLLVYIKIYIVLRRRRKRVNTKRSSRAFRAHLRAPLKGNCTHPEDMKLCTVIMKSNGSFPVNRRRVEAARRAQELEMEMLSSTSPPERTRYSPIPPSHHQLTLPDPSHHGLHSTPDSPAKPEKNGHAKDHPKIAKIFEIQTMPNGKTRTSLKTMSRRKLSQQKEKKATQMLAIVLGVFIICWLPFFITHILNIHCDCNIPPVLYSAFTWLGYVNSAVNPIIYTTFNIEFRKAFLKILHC
Procedure, shortened: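 HEK293 cells stably expressing DRD2 were cultured 24 h at 37 C, then given Ro20-1724 (0.1 mM final) and compounds for 10 min at room temperature. NKH477 (200nM) was then added for 30 min. cAMP was read by HTRF.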

[17] = target: D(2) dopamine receptor (Homo sapiens) (UniProt P14416); experiment: Dopamine D2 receptor (DRD2) small molecule antagonists, cell-based qHTS assay (AID 1963595; active = well fitted inhibition curve with a large enough effect in the signal ratio in the repeat runs, with a control signal flat; the % refers to the signal ratio)
Procedure, shortened: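 Cells were plated and grown for 24 h at 37 °C. Ro20-1724 (0.1 mM final) went in first, then compound for 10 min. NKH477 (200 nM) with quinpirole (12 nM) followed for 30 min at RT, then HTRF detection reagents for 1 h.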

[18] = target: Beta-2 adrenergic receptor (Homo sapiens) (UniProt P07550); experiment: Adrenergic beta2 receptor (ADRB2) small molecule agonists, cell-based qHTS assay (AID 1963593);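 note: CHO cells stably overexpressing human ADRB2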
Procedure, shortened: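 CHO cells stably over-expressing ADRB2 were plated overnight at 37C, then dosed with compounds plus a stimulation mix containing 100uM IBMX and 25uM Ro-20-1724 for 0.5hr at room temperature. cAMP was measured by HTRF competition, 1hr.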

Measured: Potency

CCCCCCC#CC(=O)OC
not listed: [18]
inactive: all other assays above

Cc1nc2ccc(CN(C)c3ccc(C(=O)N[C@@H](CCC(=O)O)C(=O)O)s3)cc2c(=O)[nH]1
not listed: [18]
inactive: all other assays above

Brc1cc(Br)c(Oc2cc(Br)c(Br)cc2Br)cc1Br
not listed: [18]
inactive: all other assays above

CCOc1ccc(NC(N)=O)cc1
not listed: [18]
inactive: all other assays above

CCN[C@H]1C[C@H](C)S(=O)(=O)c2sc(S(N)(=O)=O)cc21
not listed: [15]
inactive: all other assays above

CCCCCCCCS(=O)(=O)O
not listed: [18]
inactive: all other assays above

Clc1cccc(C(c2ccc3nc[nH]c3c2)n2ccnc2)c1 (stereo unspecified)
not listed: [16] | [18]
inactive: all other assays above

CC(=O)Nc1ccc(OC(=O)c2ccccc2OC(C)=O)cc1
not listed: [18]
inactive: all other assays above

CC(C)(C)c1ccc(N)cc1
not listed: [16]
inactive: all other assays above

C=C(C)[C@@H]1CC=C(C)C(=O)C1
not listed: [18]
inactive: all other assays above

Cc1ccc(Br)cc1
not listed: [16] | [18]
inactive: all other assays above

BrCCOc1ccccc1
not listed: [18]
inactive: all other assays above

CC(C)(O)c1ccc(C(C)(C)O)cc1
not listed: [16] | [18]
inactive: all other assays above

O=C1CCCN1C1CCCCC1
not listed: [18]
inactive: all other assays above

CCN1C=CN(C)C1C (stereo unspecified)
not listed: [18]
inactive: all other assays above

BrCc1cccc(Oc2ccccc2)c1
not listed: [18]
inactive: all other assays above

CCCC(=O)OC/C=C(\C)CCC=C(C)C
not listed: [18]
inactive: all other assays above

Nc1cc(N)cc(C(=O)O)c1
not listed: [17] | [18]
inactive: all other assays above

CC1(C)CC(O)CC(C)(C)N1[O]
not listed: [18]
inactive: all other assays above

C=C(C)CS(=O)(=O)O
not listed: [18]
inactive: all other assays above

CC(O)CN (stereo unspecified)
not listed: [15]
inactive: all other assays above

CCC(C)(CCC(C)C)C(=O)O (stereo unspecified)
not listed: [17] | [18]
inactive: all other assays above

CC(=O)OCC(=O)NCCCOc1cccc(CN2CCCCC2)c1
not listed: [16] | [18]
inactive: all other assays above

O=C(Cl)c1ccc([N+](=O)[O-])cc1
not listed: [18]
inactive: all other assays above

CCCCOCCOCCOCCOCCO
not listed: [18]
inactive: all other assays above

CN1C(C)(C)CC(O)CC1(C)C
not listed: [18]
inactive: all other assays above

NC(CCC(=O)O)C(=O)O (stereo unspecified)
not listed: [16] | [18]
inactive: all other assays above

CCCNC(C)(C)COC(=O)c1ccccc1
not listed: [18]
inactive: all other assays above

Cc1cccc(C)c1NC(=O)CN(CC(=O)O)CC(=O)O
not listed: [18]
inactive: all other assays above

— PubChem BioAssay (Tox21)
